Laboratory results reported in PubChem BioAssay (NCI).
Compounds without any hit were thinned out: in the full panel of roughly 83,000, 20% have a hit.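 Method: cells in 96-well plates; compound added at one concentration; 48 h incubation; percent growth measured; values under 10 scored active.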 Values without a mark were called inactive. Calls of active or inactive are those of the source.

Assays:
Assay in all cases: NCI-60 one-dose screen, 48 h (100 = growth as untreated, 0 = no growth, -100 = all killed)
Details in all cases: 10 µM
DU-145 prostate = test system: DU-145 prostate
K-562 leukemia = test system: K-562 leukemia
MALME-3M melanoma = test system: MALME-3M melanoma
MDA-MB-231 breast = test system: MDA-MB-231 breast
RXF 393 renal = test system: RXF 393 renal
SF-268 CNS = test system: SF-268 CNS
SF-295 CNS = test system: SF-295 CNS
SF-539 CNS = test system: SF-539 CNS
UACC-257 melanoma = test system: UACC-257 melanoma
M14 melanoma = test system: M14 melanoma

SMILES | growth (DU-145 prostate) | growth (K-562 leukemia) | growth (MALME-3M melanoma) | growth (MDA-MB-231 breast) | growth (RXF 393 renal) | growth (SF-268 CNS) | growth (SF-295 CNS) | growth (SF-539 CNS) | growth (UACC-257 melanoma) | growth (M14 melanoma)
COc1ccc(C2=NNC(c3sc(Cl)nc3Cl)C2)cc1 (stereo not given) | 86.6% | 7.31% (active) | 74.3% | 67.3% | 71.7% | 73% | 102% | 110% | 94% | 59.7%
OC(CNC1CCCC1)Cn1c2ccccc2c2ccccc21 (stereo not given) | 23% | 3.31% (active) | -70.8% (active) | -23.9% (active) | 31.2% | 44.8% | -29.8% (active) | -69.9% (active) | -13.2% (active) | -68.1% (active)
COc1ccc(-c2nnc(N3CCN(C(=O)CN4CCN(c5ccc(Cl)cc5)CC4)CC3)nc2-c2ccc(OC)cc2)cc1 | 80.2% | 32% | 80.8% | 78.7% | 53.6% | 69% | 45.2% | 82.2% | 70.2% | 71.4%
Fc1ccc2[nH]c3c(NCCCN4CCOCC4)ncnc3c2c1 | 79.2% | 73.9% | 61.5% | 55.6% | 60.8% | 61.5% | 39% | 65% | 107% | 85.3%
N#C/C(=C/c1cc([N+](=O)[O-])ccc1Cl)C(N)=O | 92.7% | 38.8% | 99% | 111% | 99.2% | 96.4% | 98.1% | 101% | 97.8% | 88.8%
C[N+]1(CC2CO2)CCCCCC1 (stereo not given) | 107% | 119% | 95.8% | 116% | 103% | 104% | 103% | 95.8% | 99.4% | 106%
O=C(O)CCCCSCCCCC(=O)O | 120% | 97.7% | 101% | 107% | 111% | 107% | 99.6% | 103% | 89.7% | 103%
CCCCCCCCCCCCCC[n+]1ccccc1 | -48.6% (active) | 0.808% (active) | -50.8% (active) | -62.6% (active) | -69.6% (active) | -37.3% (active) | -89.8% (active) | -30.7% (active) | -70.8% (active) | -33.5% (active)
NCCNc1ccc2cc(-c3nc4ccccc4[nH]3)c(=O)oc2c1 | 103% | 81.3% | 105% | 66% | 108% | 92.3% | 98.2% | 94.2% | 98.6% | 104%
Oc1cc(O)c(Br)cc1Br | 107% | 97.5% | 120% | 112% | 110% | 100% | 98.7% | 96.4% | 102% | 92.9%
O=C(N/N=c1/ccoc2cccnc12)N1CCN(c2ncccn2)CC1 | 50.5% | 9.99% (active) | 55.5% | 40% | 66.8% | 37.3% | 15.9% | 45.3% | 5.91% (active) | 14.5%
